SMARCA2 activ – activators of SMARCA2 function; MG213 cells, MMTV-luciferase reporter, dexamethasone, overnight; activation, % at 9.1 µM; 370,000 tested, 1% active; AID 652017; in the data active = activation above about 7.8%
CDK5 p35 inh – blocks human CDK5/p35 kinase activity; Recombinant CDK5/p35, ADP-Glo luminescence, 60 min; 330,000 tested, 0.01% active; inhibition, % at 10 µM; Q00535+Q15078;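 active = highest replicate inhibition of at least 50% and at least 75% of replicates reaching 50%; inconclusive = only one of the two criteria met; inactive = both criteria failed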
Target sequence (Q00535 whole entry, looked up): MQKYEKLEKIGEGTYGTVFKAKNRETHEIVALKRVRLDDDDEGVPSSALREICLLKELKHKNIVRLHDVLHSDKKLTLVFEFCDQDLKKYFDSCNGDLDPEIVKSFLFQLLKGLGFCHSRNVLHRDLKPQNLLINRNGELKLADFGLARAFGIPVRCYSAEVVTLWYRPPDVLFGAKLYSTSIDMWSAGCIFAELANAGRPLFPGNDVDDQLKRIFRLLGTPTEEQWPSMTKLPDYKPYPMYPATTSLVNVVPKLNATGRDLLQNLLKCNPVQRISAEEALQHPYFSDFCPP
Target sequence (Q15078 whole entry, looked up): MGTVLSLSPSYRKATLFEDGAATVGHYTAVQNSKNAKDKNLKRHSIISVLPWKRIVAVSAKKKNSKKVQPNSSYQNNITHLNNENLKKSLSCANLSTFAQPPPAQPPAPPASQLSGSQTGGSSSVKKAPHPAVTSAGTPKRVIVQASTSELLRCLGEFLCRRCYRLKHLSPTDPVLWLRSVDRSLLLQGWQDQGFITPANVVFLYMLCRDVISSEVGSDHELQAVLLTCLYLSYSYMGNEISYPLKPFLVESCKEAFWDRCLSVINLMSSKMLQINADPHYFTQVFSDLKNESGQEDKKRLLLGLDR
dFosB act – mouse delta FosB homodimer activation; 340,000 tested, 0.99% active; purified delta FosB, TAMRA-CDK5 oligo fluorescence polarization; percent of positive-control signal above neutral wells; activation, % at 25 µM; AID 493131; P13346;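 active = mean activation above about 17%, with every replicate also reaching it, limit read from the data, passing the limit was not always enough; inconclusive = only one of the two conditions met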
Rtt109 HAT inh – inhibitors of Candida albicans Rtt109/Vps75 histone acetyltransferase; Q5AAJ8; purified Rtt109/Vps75, ThioGlo CoA-SH fluorescence, 4 h; inhibition, % at 34.9 µM; 330,000 tested, 0.16% active;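 active = inhibition of at least 50% in every replicate; inconclusive = best replicate reaches 50% inhibition but some replicates fall short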
esBAF inh – SWI/SNF esBAF complex inhibition. mouse ES cells, Bmi1-luciferase knock-in reporter, 24 h; 100% = twice the neutral-well signal. reporter increase, % at 12.5 µM. 350,000 tested, 2% active. AID 602393; in the data active = activation above about 40%; inconclusive = no clear call, values can overlap the other calls;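 note: a rise in the Bmi1 reporter signal indicates esBAF inhibition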
DYRK1A inh – inhibitors of rat Dyrk1A kinase | Q63470 | ADP-Glo luminescence, NFATc1 peptide | inhibition, % at 12.5 µM | 310,000 tested, 0.43% active | AID 504441; in the data active = inhibition above about 50%
Dyrk1A artifact – ADP-Glo luciferase interference, Dyrk1A counter-screen | shares compounds with DYRK1A inh | ADP-Glo luciferase artifact assay, no Dyrk1A, luminescence | AC50, µM (titrated, usually from 12 µM) | 1,300 tested, under 10 active | AID 588348;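 active = fitted half-maximal dose AC50 no more than ten times the top valid tested dose, with luminescence dropping as dose rises; inconclusive = poor fit, or flat fit with 30 to 70% inhibition; inactive = the rest, signal increases included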
Hits are given with their value; n = inactive; u = inconclusive; x = not tested or not shown. Hits are enriched below; roughly 3.2% of the tested compounds scored in any of these assays.

SMILES	SMARCA2 activ	CDK5 p35 inh	dFosB act	Rtt109 HAT inh	esBAF inh	DYRK1A inh	Dyrk1A artifact
O=C(Nc1cccc(-c2nc3cccnc3s2)c1)c1cccnc1Cl	n	n	n	60	n	62	n
Nc1c(C(=O)O)ccc2c1C(=O)c1ccccc1C2=O	n	n	n	n	x	88	n
O=C(C[C@H]1C[C@@H]2c3cc(NC(=O)C4CCC4)ccc3O[C@@H]2[C@@H](CO)O1)NC1CCCCC1	x	x	x	x	n	x	x
CCCCCCCCCCCCN1[C@@H](CC(=O)OC)c2cc(C(F)(F)F)ccc2S1(=O)=O	n	n	n	n	x	53	n
CCCN1C[C@H](C)[C@@H](OC)CN(C)C(=O)c2cc(NC(=O)c3ccccc3)ccc2OC[C@@H]1C	x	x	x	x	n	x	x
Cc1ccc(S(=O)(=O)N2CC[C@@H]3[C@H]2c2cc(-c4ccc(C#N)cc4)ccc2N(C)[C@H]3CO)cc1	x	x	x	x	n	x	x
Cc1cc(Nc2ccccc2)nc2cc(O)ccc12	n	n	n	n	n	74	n
O=C(CN1CCOCC1)NCC[C@@H]1CC[C@H](NC(=O)Cc2ccccn2)[C@H](CO)O1	x	x	x	x	n	x	x
O=C(C[C@@H]1C=C[C@@H](NC(=O)Cc2ccccn2)[C@H](CO)O1)NCCCN1CCOCC1	x	x	x	x	n	x	x
NC(=O)c1cc2ccccc2oc1=NCc1ccccc1	n	n	n	n	n	68	n
Cc1cc(C)c(CN2CCN(C(=O)Cn3ccc(N)nc3=O)CC2)c(C)c1	n	n	n	n	n	50	n
NC(=O)c1cc2ccc(O)cc2oc1=Nc1ccccc1	7.9	n	n	n	n	58	n
COc1ccc(OC)c(N=c2oc3cc(O)ccc3cc2C(N)=O)c1	n	n	n	x	n	81	n
COCC(=O)Nc1ccc2c(c1)C(=O)N(C)[C@@H]1CC[C@H](CC(=O)NCc3cccc(F)c3)O[C@H]1CO2	x	x	x	x	n	x	x
COc1cc2c(ccc3cc(OC)c(OC)c(O)c32)cc1O	n	81	n	n	n	94	n
O=[N+]([O-])c1cccnc1Oc1ccc(F)cc1	n	n	n	n	n	n	x
COC(=O)c1ccc(OC(=O)CS(=O)c2ccccc2[N+](=O)[O-])cc1 (configuration not stated)	n	n	n	n	x	n	x
COc1cccc(C(N)=O)c1	n	n	n	n	n	x	x
O=C(Nc1ccc2c(c1)oc1ccc(S(=O)(=O)N3CCCC3)cc12)C1CC1	n	n	n	n	n	n	x
COc1ccc(-c2cnc3c(c2)C(=O)N([C@H](C)CO)C[C@@H](C)[C@H](CN(C)C(=O)Cc2cccnc2)O3)cc1	x	x	x	x	n	x	x
COc1cccc(Nc2nc(-c3ccc(O)cc3)cs2)c1	n	n	n	n	n	54	n
CC(C)C#Cc1ccc2c(c1)O[C@H](CN(C)C)[C@@H](C)CN([C@H](C)CO)S2(=O)=O	x	x	x	x	n	x	x
Cc1ccccc1-c1ccc2c(c1)O[C@H](CN(C)C(=O)c1ccccn1)[C@H](C)CN([C@H](C)CO)S2(=O)=O	x	x	x	x	n	x	x
CC1(C)Cc2nc3sc4c(SCC(=O)O)ncnc4c3cc2CO1	n	n	n	n	n	93	n
Cc1ccc(S(=O)(=O)Nc2ccc(O)c3ncccc23)cc1	n	n	n	n	n	n	x
SMILES	SMARCA2 activ	CDK5 p35 inh	dFosB act	Rtt109 HAT inh	esBAF inh	DYRK1A inh	Dyrk1A artifact
COc1ccc(-c2csc(N=C(N)N)n2)cc1	n	n	n	n	x	81.9	n
Cc1noc(C)c1S(=O)(=O)Nc1ccc2c(c1)CC(=O)N([C@H](C)CO)C[C@@H](C)[C@H](CN(C)Cc1ccc(C(F)(F)F)cc1)O2	x	x	x	x	n	x	x
CC(=O)c1sc(NC(=O)c2ccc3c(c2)OCO3)nc1C	n	n	n	n	n	n	x
COc1ccc2c(C#CCCO)c(-c3ccc(S(C)(=O)=O)cc3)sc2c1	n	n	n	n	n	56.4	n
Cc1cc(C)c(NC(=O)Cn2nnc(C(=O)NCCc3ccccc3)c2N)c(C)c1	x	n	n	n	n	n	x
CC(=O)N(C)C[C@@H]1Oc2cc(C#CCC3CCCC3)ccc2S(=O)(=O)N([C@H](C)CO)C[C@H]1C	x	x	x	x	n	x	x
Cc1ccc(S(=O)(=O)NCC[C@H]2CC[C@H](NC(=O)c3cnccn3)[C@@H](CO)O2)cc1	x	x	x	x	n	x	x
CC(=O)Nc1nc2ccc(Br)cc2s1	n	n	n	n	62.2	70.8	n
Clc1ccc(Cn2cnc3ccccc32)cc1	n	n	n	n	n	n	x
CN1CCN(C(=O)C[C@H]2C=C[C@H](NC(=O)c3ccc4c(c3)OCO4)[C@H](CO)O2)CC1	x	x	x	x	n	x	x
COC(=O)C1=C(C)N(CCCC(=O)O)C(=O)NC1c1ccc(Cl)cc1 (configuration not stated)	n	n	n	n	n	56	n
C[C@@H]1CCCCO[C@@H](CN(C)S(=O)(=O)c2ccc(Cl)cc2)[C@H](C)CN([C@H](C)CO)C(=O)c2cc(NC(=O)Nc3ccc(F)cc3)ccc2O1	x	x	x	x	n	x	x
COc1ccc2c(C#N)c3ccccn3c2c1	n	n	n	x	n	72	n
O=C1c2ccccc2-c2onc3ccc(N4CCCC4)c1c23	n	n	n	n	x	77	n
CCOC(=O)C[C@H]1c2cc(C(F)(F)F)ccc2S(=O)(=O)N1C(C)C	n	n	n	n	n	54	n
O=C(O)CCC(=O)N1N=C(c2c(-c3ccccc3)c3cc(Cl)ccc3[nH]c2=O)CC1c1ccco1 (configuration not stated)	n	n	n	n	x	n	x
Cc1nc2c(c3c1[nH]c1ccccc13)C(=O)CC(C)(C)C2	n	n	n	n	n	85	n
COC(=O)c1ccc2nc(-c3cccc(Cl)c3)c(Cc3ccccc3OC)n2c1	n	x	x	x	n	x	x
CCOCC(=O)Nc1nc2c(s1)C(=O)CC(C)(C)C2	n	n	n	n	n	56.8	n
CC1Cc2cc(/C=C3/SC(=S)NC3=O)ccc2O1 (configuration not stated)	n	n	n	n	x	84.4	n
O=C(N[C@@H]1CC[C@@H](CC(=O)N2CCc3ccccc3C2)O[C@@H]1CO)C1CC1	x	x	x	x	n	x	x
C[C@@H]1CCCCO[C@@H](CN(C)S(=O)(=O)c2cn(C)cn2)[C@H](C)CN([C@H](C)CO)C(=O)c2cc(NS(=O)(=O)c3ccccc3)ccc2O1	x	x	x	x	n	x	x
C[C@@H]1CCCCO[C@H](CN(C)C(=O)NC2CCCCC2)[C@H](C)CN([C@@H](C)CO)C(=O)c2cc(NC(=O)Nc3ccc4c(c3)OCO4)ccc2O1	x	x	x	x	n	x	x
CNC(=S)N/N=C/c1ccc(-c2cccc(C(=O)O)c2)o1	n	n	n	n	x	62	n
Cc1ccc2c(c1C)-c1c(ccc(C)c1C)C(=O)C2=O	n	n	n	n	x	54	n
COc1ccc(-n2nc(C)cc2Nc2ccccc2C(=O)O)cc1	n	n	n	n	x	65.9	n
COc1ccccc1C(=O)Nc1ccncc1	n	n	n	n	n	n	x
Nc1nc(N)nc(-c2ccc(Cl)cc2)n1	n	n	n	n	u	62.5	n
CC(=O)Nc1nc(-c2ccc3c(c2)OCO3)cs1	n	n	n	n	n	57.5	n
O=C1c2ccccc2C(=O)c2c1ccc(O)c2O	n	n	n	n	n	60	n
